Source: PubChem (National Center for Advancing Translational Sciences (NCATS))
An excerpt weighted towards active compounds, which were near 2.4% of everything screened.
D2 antagonist: HTS Assay for Allosteric Antagonists of the Human D2 Dopamine Receptor: Primary Screen for Antagonists; D(2) dopamine receptor (Homo sapiens), P14416; HEK293 TREx D2 cells, calcium flux, dopamine EC80; inhibition, % at 10 µM; actives 2% (n = 340,000); AID 485344, 2010; in the data active = inhibition above about 30%; inactive = below that, where a call was filed; note: 0% is about no effect
Target sequence (P14416 whole entry, looked up): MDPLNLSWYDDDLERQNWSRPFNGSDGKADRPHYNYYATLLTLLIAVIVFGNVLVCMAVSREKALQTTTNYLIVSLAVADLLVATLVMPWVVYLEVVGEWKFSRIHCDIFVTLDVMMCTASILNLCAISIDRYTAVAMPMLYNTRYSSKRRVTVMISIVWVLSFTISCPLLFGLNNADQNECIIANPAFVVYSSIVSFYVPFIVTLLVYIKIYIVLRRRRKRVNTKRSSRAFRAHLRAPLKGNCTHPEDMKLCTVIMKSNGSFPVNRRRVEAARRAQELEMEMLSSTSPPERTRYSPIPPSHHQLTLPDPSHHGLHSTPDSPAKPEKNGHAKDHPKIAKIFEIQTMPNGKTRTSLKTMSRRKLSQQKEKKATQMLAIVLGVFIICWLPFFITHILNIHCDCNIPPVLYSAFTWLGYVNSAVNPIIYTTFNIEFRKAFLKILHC
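Measurement of antagonist activity uses fluorescent calcium dye in inducible HEK293 T-REx D2 cells: 10 s baseline, compound addition with 180 s read, EC80 dopamine addition with a further 180 s read.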
D2 PAM-1: HTS Assay for Positive Allosteric Modulators of the Human D2 Dopamine Receptor: Primary Screen for Potentiators | potentiation, % at 10 µM | HEK293 T-REx D2, calcium flux, EC20 dopamine potentiation | D(2) dopamine receptor (Homo sapiens), P14416 | actives 0.34% (n = 340,000) | AID 485347, 2010;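 active = potentiation over 3 SD above the plate norm, cut at about 30% in these data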; note: 0% is about no effect
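Calcium flux readout, no-wash dye, 1 read/s. Inducible HEK293 Trex D2 line, overnight 30 C. Compound alone 180 s (agonist flags), then EC20 dopamine, another 180 s to score potentiation.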
D2 ag-1: Beta-Arrestin HTS for Positive Allosteric Modulators of the Human D2 Dopamine Receptor: Agonists. D(2) dopamine receptor (Homo sapiens), P14416. DiscoveRx PathHunter D2 beta-arrestin, luminescence, 90 min; 100% = 57 uM dopamine signal. activation, % (test concentration not listed). actives 0.084% (n = 360,000). AID 624465, 2012; in the data active = activation above about 40%
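DiscoveRx PathHunter D2 beta-arrestin cells (2,100/well) attached overnight, then compound-stimulated 90 min at 37 C in HBSS/10 mM HEPES/0.1% Tween-20 buffer; beta-galactosidase complementation read by luminescence after 1 h at ambient temperature. Dopamine 57 uM final (EC100) as control.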
D2 PAM-2: Beta-Arrestin HTS for Positive Allosteric Modulators of the Human D2 Dopamine Receptor: Potentiators; DiscoveRx D2 beta-arrestin cells, luminescence, 90 min; 100% = 57 uM dopamine signal; potentiation, % (concentration not given with the values); actives 0.23% (n = 360,000); D(2) dopamine receptor (Homo sapiens), P14416; in the data active = potentiation above about 50%
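PathHunter beta-arrestin assay in DiscoveRx D2 cells. Compounds were added with an EC20 of dopamine (50 nM final) for 90 min at 37 deg C. Luminescence was read 1 h after detection reagent, with 57 uM dopamine as the EC100 control.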
D2 ag-2: HTS Assay for Allosteric Agonists of the Human D2 Dopamine Receptor: Primary Screen for Agonists; D(2) dopamine receptor (Homo sapiens), P14416; HEK293 T-REx D2 cells, calcium flux agonist mode; activation, % at 2 µM; actives 0.53% (n = 340,000); AID 485358, 2010;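 active = activation over 3 SD above normal in the single-dose calcium agonist read, cut at about 30% in these data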; note: 0% is about no effect
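Tetracycline-induced HEK293 Trex cells with D2 receptor force-coupled to calcium signaling, plated overnight at 30 C and loaded with no-wash calcium dye. Calcium flux read kinetically for 180 s after compound addition; responses flag agonists.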
Starred values were filed as active, the others as inactive.

Results for O=C(Oc1ccccc1C(=O)N1CCOCC1)c1cccc(Br)c1 ?
D2 antagonist: 47*; D2 PAM-1: 3; D2 ag-1: 0; D2 PAM-2: -12; D2 ag-2: 0

How did CCc1ccc(OCC(=O)NNC(=O)c2ccc(NC(=O)C3CC3)cc2)cc1 do in these assays?
D2 antagonist: 31*; D2 PAM-1: 6; D2 ag-1: 3; D2 PAM-2: -14; D2 ag-2: 0

Results for CCOC(=O)C1CCCN(Cc2ccc(OCC)cc2)C1 (stereo not given) ?
D2 antagonist: 28; D2 PAM-1: -27; D2 ag-1: -2; D2 PAM-2: -11; D2 ag-2: 42*

How did Cc1cc(NC(=O)c2cc(-c3ccco3)on2)nn1Cc1ccc(Cl)cc1 do in these assays?
D2 antagonist: -4; D2 PAM-1: -19; D2 ag-1: 0; D2 PAM-2: -7; D2 ag-2: 32*

Results for CCCCn1c(-c2nonc2N)nc2ccccc21 ?
D2 antagonist: 1; D2 PAM-1: 0; D2 ag-1: -1; D2 PAM-2: -21; D2 ag-2: 1

How did CCCCN1CCc2c1nc1ccc(Br)cc1c2N do in these assays?
D2 antagonist: 68*; D2 PAM-1: -22; D2 ag-1: -1; D2 PAM-2: -22; D2 ag-2: -1

Results for O=C(CCCSc1nnc(Nc2ccccc2F)s1)N1CCOCC1 ?
D2 antagonist: 39*; D2 PAM-1: -4; D2 ag-1: 1; D2 PAM-2: -36; D2 ag-2: 1

Results for CC1CN(Cc2csc(-c3ccc(Cl)cc3)n2)CC(C)O1 (stereo not given) ?
D2 antagonist: 37*; D2 PAM-1: -23; D2 ag-1: -2; D2 PAM-2: -16; D2 ag-2: -2

Results for CCOc1ccc2ccccc2c1/C=N\NC(=O)c1ccc([N+](=O)[O-])cc1 ?
D2 antagonist: 39*; D2 PAM-1: -21; D2 ag-1: 14; D2 PAM-2: -12; D2 ag-2: 0

How did S=c1[nH]nc(COc2ccccc2)n1/N=C/c1ccccc1Br do in these assays?
D2 antagonist: 38*; D2 PAM-1: -2; D2 ag-1: -1; D2 PAM-2: -11; D2 ag-2: -1

How did O=C(Nc1ccccc1)NC1CCN(Cc2c(F)cccc2Cl)CC1 do in these assays?
D2 antagonist: -13; D2 PAM-1: -21; D2 ag-1: 2; D2 PAM-2: -22; D2 ag-2: -1

Results for CCOc1ccc(C(=O)c2cn(Cc3ccc(OC)cc3)c3cc(OC)c(OC)cc3c2=O)cc1 ?
D2 PAM-1: 8; D2 ag-2: -2

Results for COc1ccccc1NC(=O)CSc1nnc(-c2ccco2)n1N ?
D2 antagonist: 34*; D2 PAM-1: -10; D2 ag-1: -3; D2 PAM-2: -13; D2 ag-2: 0

What do the screens show for `Cc1oc(-c2ccc(C(=O)Nc3cc(F)ccc3F)cc2)nc1COc1ccccc1`?
D2 PAM-1: -3; D2 ag-2: 0

What do the screens show for `Cc1nc(-c2ccc(C)c(N3CCN(C(=O)Nc4cccc(Cl)c4C)CC3)c2)no1`?
D2 PAM-1: -6; D2 ag-2: 1

Results for COc1cc(NC(=O)C2Cc3ccccc3N2C(=O)c2ccccc2)cc(OC)c1 (stereo not given) ?
D2 PAM-1: -4; D2 ag-2: 0

How did c1coc(CNC2CCCCCCC2)c1 do in these assays?
D2 antagonist: -5; D2 PAM-1: 1; D2 ag-1: -2; D2 PAM-2: 21; D2 ag-2: 0

Results for CCOC(=O)N1CCC(NC(=O)c2ccc3c(c2)N(Cc2ccc(F)cc2)C(=O)c2ccccc2S3=O)CC1 (stereo not given) ?
D2 PAM-1: 4; D2 ag-2: 0

How did O=C1c2ccccc2C(=O)c2c(Nc3ccc(CCO)cc3)ccc(O)c21 do in these assays?
D2 antagonist: 19; D2 PAM-1: -4; D2 ag-1: 41*; D2 PAM-2: -14; D2 ag-2: 1

How did CC(=O)NCC(=O)N(Cc1ccco1)C1(C(=O)NC2CCCCC2)CCCCC1 do in these assays?
D2 antagonist: 73*; D2 PAM-1: 0; D2 ag-1: -5; D2 PAM-2: -18; D2 ag-2: 1

What do the screens show for `COc1cccc(C(=O)O/N=C(\N)Cc2ccc(Cl)cc2)c1`?
D2 antagonist: 0; D2 PAM-1: -3; D2 ag-1: inconclusive; D2 PAM-2: 125*; D2 ag-2: 0

What do the screens show for `COc1ccc2c(c1)CC(N1CCN(C)CC1)c1cc(OC)ccc1S2` (stereo not given)?
D2 ag-1: -6; D2 PAM-2: -23

Results for Cc1nc2scc(C)n2c(=O)c1S(=O)(=O)NCC1CCN(Cc2ccc(F)cc2)CC1 ?
D2 antagonist: 34*; D2 PAM-1: -8; D2 ag-1: -4; D2 PAM-2: -28; D2 ag-2: 1

Results for CC(C)(C)CC(=O)Nc1nnc(SCC(=O)NC2CCCCC2)s1 ?
D2 antagonist: -4; D2 PAM-1: 1; D2 ag-1: -3; D2 PAM-2: -4; D2 ag-2: 2

How did COc1ccc(NC(c2ccccc2)c2ccncc2)cc1 (stereo not given) do in these assays?
D2 antagonist: 41*; D2 PAM-1: 2; D2 ag-1: 5; D2 PAM-2: -1; D2 ag-2: 0

Results for Cc1cc(NC(=O)CCNS(=O)(=O)c2ccc3c(c2)CCCC(=O)N3)ccc1Br ?
D2 PAM-1: 1; D2 ag-2: 0

Results for O=C(NCc1ccco1)c1cccc(C(F)(F)F)c1 ?
D2 antagonist: -7; D2 PAM-1: 0; D2 ag-1: -6; D2 PAM-2: -2; D2 ag-2: 2

Results for COc1cc(O)c2c(c1)OC(C)(C)CC2=O ?
D2 antagonist: 4; D2 ag-1: -2; D2 PAM-2: -5; D2 ag-2: 1

How did CC(=O)Nc1ccc(C(=O)CSc2nnc(-c3ccccc3)n2-c2ccccc2)cc1 do in these assays?
D2 PAM-1: 6; D2 ag-2: 0

How did CCn1cc(C(=O)N2CCN(c3ccccc3)CC2)c(=O)c2cc(S(=O)(=O)N3CCC(C)CC3)ccc21 do in these assays?
D2 PAM-1: 16; D2 ag-2: 0

What do the screens show for `COc1ccc(C(CNC(=O)COc2ccc(C)cc2)N2CCCCC2)cc1` (stereo not given)?
D2 PAM-1: -26; D2 ag-2: -1
